# About 3,200 (25%) of roughly 13,000 compounds showed an effect of 50% or more. The list shows a part of the results.
# Tested on: P. falciparum stage V gametocytes
# Set-up: BacTiter-Glo ATP luminescence viability of purified stage V gametocytes in 384-well plates, per cent inhibition versus DMSO
# Details: 48 h, 5 µM; inhibitor
row,SMILES,% Inhibition [%]
1,CC(C)Oc1ccc(N2CCN(CCCCNC(=O)c3ccc(NC(=O)c4ccc(Cl)cc4)cc3)CC2)c(OC(C)C)c1 [TCMDC-138245],-2.12
2,CCc1cc2c(cc1CC)CC(NC[C@@H](O)c1ccc(O)c3[nH]c(=O)ccc13)C2 [TCMDC-138894],-46.2
3,O=C(Nc1cccc(C(F)(F)F)c1)c1cccc(S(=O)(=O)NCC2CCCN(CC3CCCCC3)C2)c1 (centres unmarked) [TCMDC-132770],87.2
4,COc1ccc(CN(C)C(=O)CCNS(=O)(=O)c2ccc3c(c2)OCCCO3)cc1F [TCMDC-125302],27.77
5,COCC(=O)N(Cc1ccccc1-c1cccc(CNCCc2ccccc2)c1)C1CCN(Cc2ccccc2)CC1 [TCMDC-140533],103.5
6,COc1ccc(C2C(C(=O)Nc3cc(OC)c(OC)c(OC)c3)c3cc(OC)c(OC)cc3C(=O)N2C)cc1 (centres unmarked) [TCMDC-125141],92.28
7,CCNc1cc(C(=O)N[C@@H](Cc2ccccc2)[C@H](O)CN[C@H](C)c2ccccc2)cc(N2CCCC2=O)c1 [TCMDC-138822],64.41
8,Cc1nnsc1C(=O)Nc1cccc(-c2cccc(-c3nc4ccc(C(F)(F)F)cc4[nH]3)c2)c1 [TCMDC-137084],-5.727
9,O=S(=O)(Nc1cc2c(cc1O)CCNCC2)c1ccc(-c2ccc(Cl)cc2)cc1 [TCMDC-141497],-93.89
10,Cn1cncc1C(=O)Nc1cccc(-c2cccc(-c3nc4ccc(C(F)(F)F)cc4[nH]3)c2)c1 [TCMDC-137061],89.86
11,COc1ccc(Cc2cnc3nc(N)nc(N)c3c2C)cc1 [TCMDC-137704],42.37
12,Nc1nc(N)c2c(ccc3c2cnn3Cc2cccnc2)n1 [TCMDC-131932],23.15
13,CCOC(=O)c1ccc(-c2cnoc2-c2cc(CC)c(OC)cc2O)o1 [TCMDC-124201],-15.35
14,NC(=O)c1ccc(-c2ccc3ccnc(N)c3c2)cc1 [TCMDC-133429],50
15,COc1cc(Nc2nccc(N3CCC(NC(=O)Nc4ccc5c(c4)OCO5)C3)n2)cc(OC)c1OC (centres unmarked) [TCMDC-133629],-90.76
16,CN1CCC(NCc2cccc(-c3ccc(S(=O)(=O)NCCc4ccccn4)c(F)c3)c2)CC1 [TCMDC-132220],17
17,CC[C@H]1CN(C/C=C/c2ccc(OC)cc2)CC[C@H]1CCCc1ccnc2ccc(O)cc12 [TCMDC-140258],-1.76
18,CC1(C)CCCN(c2ncc(-c3cccc(CNCc4ccccc4O)c3)cn2)C1 [TCMDC-133139],32.42
19,Cc1cccc2c(C3CCN(CC4CCC(NC(=O)/C=C/c5ccc(Cl)c(Cl)c5)CC4)CC3)c[nH]c12 (stereo not drawn) [TCMDC-139639],73.81
20,CCN(CC)CCN(Cc1ccc(-c2ccc(C(F)(F)F)cc2)cc1)C(=O)Cn1cc(Cc2cnn(C)c2)c(=O)nc1/C=C/c1ccc(F)cc1 [TCMDC-140741],95.48
21,CC[C@H](C)CNC(=O)c1cncc(-c2ccc(CN(C)C3CCN(C)CC3)cc2)c1 [TCMDC-134233],22.49
22,O=[N+]([O-])c1cccc(NC(=S)N2CCCN(Cc3ccc(Cl)cc3Cl)CC2)c1 [TCMDC-141017],68.72
23,Cc1nc(N)nc(N)c1OCCCOc1cccc(Cl)c1Cl [TCMDC-131369],-7.285
24,Cc1cc2ncn(-c3nccc(NCc4ccc(F)cc4)n3)c2cc1C [TCMDC-135877],11.81

row,SMILES,% Inhibition [%]
1,O=C(/C=C/c1ccc(Cl)c(Cl)c1)NCCCCCN1CCC(NC(=O)NC2CCCCC2)CC1 [TCMDC-135700],-41.72
2,COc1ccc(Nc2nccc(-c3ccc(NC(=O)c4cc5cc(F)ccc5[nH]4)cc3)n2)cc1 [TCMDC-133306],23.43
3,O=C(NC1CCCCC1)C1CCCN(C(=O)c2ccc(O)c(-c3ccc(Cl)c(Cl)c3)c2)C1 (centres unmarked) [TCMDC-140884],5.577
4,Cc1cc(=O)c(-c2ccc(OCc3ccc(Cl)cc3)cc2)c(C)[nH]1 [TCMDC-137399],24.98
5,CCC1(C)N=C(N)N=C(N)N1c1ccccc1 (centres unmarked) [TCMDC-131294],1.322
6,Cc1ccc(S(=O)(=O)NC2CCN(CCNC(=O)Nc3cc(C)nc4ccccc34)C2)cc1 (centres unmarked) [TCMDC-136143],91.8
7,Cc1cc(NC2CCCC2)nc(Nc2ccccc2C)n1 [TCMDC-133473],-0.2818
8,Cc1cccc2nc(-c3ccc(-c4ccc(CN5CCOCC5)cc4)cc3)[nH]c12.O=C(O)C(F)(F)F [TCMDC-133825],20.49
9,CCn1c2ccccc2c2cc(Cc3cnc(N)nc3N)ccc21 [TCMDC-131929],0.5194
10,C=CCOC(=O)N1CCC(CNCc2ccc(-c3ccc(-c4nc5cc(C(F)(F)F)ccc5[nH]4)cc3)cc2)C1.O=C(O)C(F)(F)F (stereo not drawn) [TCMDC-133041],-74.05
11,Cn1nc(-c2cccc(CNC3CCc4ccccc43)c2)c2cnc(NCCCN3CCCC3)nc21 (centres unmarked) [TCMDC-135034],78.32
12,CCCNc1ccc2nccc(CCN3CCC(NCc4ccc5c(c4)NC(=O)CS5)CC3)c2n1 [TCMDC-141619],-14.28
13,CCCCN1Cc2c(n(CC(=O)Nc3ccccc3)c3cc(-c4ccccc4)nn3c2=O)C1=O [TCMDC-125585],-0.9231
14,COC(=O)/C=C/c1ccc(CC(C)NCC(O)c2cccc(Cl)c2)cc1 (centres unmarked) [TCMDC-131433],-3.295
15,CCc1c(CCNCCc2cccc(CCNCCc3ccc(OC)c(OC)c3CC)c2)ccc(OC)c1OC [TCMDC-132056],108.6
16,CCOc1cc(C=NNc2nc(C)cc(-n3nc(C)cc3C)n2)ccc1O [TCMDC-124094],92.61
17,O=C(Nc1cc(Cl)cc(Cl)c1)c1cnn(-c2ccc(F)cc2)c1C1CCNCC1 [TCMDC-124410],50.02
18,Nc1ccnc2ccc(NC(=O)CCCCCc3ccccc3)cc12 [TCMDC-139070],2.045
19,Cn1cc(C(=O)Nc2cccc(-c3cccc(-c4nc5ccc(F)cc5[nH]4)c3)c2)n(C)c1=O [TCMDC-137136],-0.01557
20,CC1=C(C(=O)OC(C)C)C(c2ccccc2Cl)C2=C(CC(c3ccccc3)CC2=O)N1 (stereo not drawn) [TCMDC-125608],34.25
21,O=C1OC(c2ccccc2)(c2ccccc2)CN1CC1CCN(Cc2ccc(O)c(Cl)c2)CC1 [TCMDC-136312],3.668
22,COc1ccc(Nc2ncc3c(-c4cccc(NC(=O)Cc5ccc(F)cc5)c4)c[nH]c3n2)cc1OC [TCMDC-135252],-55.08
23,CC(CCCCC(=O)Nc1ccc(C(F)(F)F)cc1)NCC(O)c1cccc(Cl)c1 (stereo not drawn) [TCMDC-131538],28.83
24,CCNc1cc(C(=O)N[C@@H](Cc2ccccc2)[C@H](O)CNC(C)(C)Cc2cccc(Cl)c2)cc(N2CCCCS2(=O)=O)c1 [TCMDC-135309],13.84

row,SMILES,% Inhibition [%]
1,c1cncc(-c2cccc(CNc3nccc(Nc4ccc(OCCN5CCOCC5)cc4)n3)c2)c1 [TCMDC-134667],2.743
2,CCc1c(C)nc(-n2nc(C)cc2NC(=O)CC(c2ccccc2)c2ccccc2)[nH]c1=O [TCMDC-124933],-29.94
3,COc1ccc(CNC(=O)c2cnc3c(O)cccc3c2Nc2cccc(NC(=O)c3ccc(Cl)c(Cl)c3)c2)cc1.O=C(O)C(F)(F)F [TCMDC-139607],97.23
4,O=[N+]([O-])c1ccc(C=NO)nc1 [TCMDC-131967],114.3
5,CC(=O)Oc1c(C2CCN(CCCCNC(=O)c3ccc(NC(=O)c4ccc(Cl)cc4)cc3)CC2)ccc2c1CCCC2 [TCMDC-138649],92.78
6,CC1CC(NCCCNc2cc(=O)c3ccccc3[nH]2)c2c(Cl)c(Cl)cc(Cl)c21 (centres unmarked) [TCMDC-139486],41.94
7,COc1cc2ncnc(Nc3ccc(Br)c(Cl)c3)c2cc1OC [TCMDC-131909],14.07
8,Cc1cccc(OC(C)C(=O)Nc2cc(C(F)(F)F)ccc2N2CCOCC2)c1 (centres unmarked) [TCMDC-125116],-67.15
9,CCCC(=O)Nc1ccc(OCCCCN(Cc2ccccc2C(F)(F)F)c2ccc(C(F)(F)F)c(C#N)c2)cc1 [TCMDC-133359],32.41
10,CCCCCCNC(=O)C1Cc2c([nH]c3ccc(F)cc23)C2(CCN(Cc3ccccc3)CC2)N1 (centres unmarked) [TCMDC-141303],21.59
11,C=C[C@]1(C)C[C@@H](OC(=O)CSC2CN3CCC2C3)[C@@]2(C)C3C(=O)CC[C@@]3(CC[C@H]2C)[C@@H](C)[C@@H]1O (stereo partly drawn) [TCMDC-139185],16.51
12,CN1CCC(C(=O)Nc2cccc(-c3ccc(-c4nc5cc(C(F)(F)F)ccc5[nH]4)s3)c2)CC1 [TCMDC-132184],18.99
13,COC(=O)CN(C(=O)/C=C/c1ccc(Cl)c(Cl)c1)C1CCC(CN2CCC(c3c[nH]c4ccccc34)CC2)CC1 (stereo not drawn) [TCMDC-140320],0.7085
14,CCCCN(C(=O)c1ccccc1C)c1nnc(-c2ccccc2C)s1 [TCMDC-124385],52.67
15,COC(=O)c1cccc(CNCc2ccc(-c3cccc(-c4nc5ccccc5[nH]4)c3)cc2)c1.O=C(O)C(F)(F)F [TCMDC-132555],70.67
16,COc1ccc(C2N=C(N)N=C(N)N2OCc2ccccc2)cc1OC (stereo not drawn) [TCMDC-131345],5.736
17,CC[C@@]1(O)C(=O)OCc2c1cc1n(c2=O)Cc2c-1nc1cc3c(cc1c2CN1CCN(C)CC1)OCCO3 [TCMDC-131875],-10.57
18,COc1cc(C=Cc2ccc3ccccc3n2)cc(Br)c1OCC(=O)N(C)C [TCMDC-124818],44.47
19,COc1cccc(CN2CCC(CCOC(c3ccccc3)c3ccc(Cl)cc3)CC2)c1O (centres unmarked) [TCMDC-136040],-76.2
20,Cc1ccc(NC(=O)c2ccc3ncccc3c2)cc1OC1CCN(Cc2ccco2)C1 (stereo not drawn) [TCMDC-133985],61.5
21,COc1ccc(OCCCON2C(N)=NC(N)=NC2(C)C)cc1 [TCMDC-131727],-17.37
22,Fc1ccc(Nc2ccnc3cc(-c4ccc(CN5CCOCC5)o4)ccc23)c(Cl)c1 [TCMDC-138450],-9.806
23,CC(C)CSc1cc(C(=O)Nc2cc(Cl)ccc2O)ccn1 [TCMDC-138874],-25.81

# Source: paper PMC4552634, “A New Set of Chemical Starting Points with Plasmodium falciparum Transmission-Blocking Potential for Antimalarial Drug Discovery” (PLoS ONE, 2015)
